Results filed as inconclusive are left out. A call without a number means that no potency is given here. Calls of active or inactive are those of the source. Calls follow the shape of the dose curve; as a rule, active = well fitted curve in the direction sought with a large enough effect; inconclusive = small, poorly fitted or top-dose-only effect, or effect the other way, or another doubt; inactive = no such curve, though single readings can be large or run the other way.

For 18 compounds, Potency results are on record in PubChem BioAssay AID2562 (National Center for Advancing Translational Sciences (NCATS), 2010).

Chain of Pyruvate kinase PKLR (Homo sapiens) (P30613 whole entry, looked up): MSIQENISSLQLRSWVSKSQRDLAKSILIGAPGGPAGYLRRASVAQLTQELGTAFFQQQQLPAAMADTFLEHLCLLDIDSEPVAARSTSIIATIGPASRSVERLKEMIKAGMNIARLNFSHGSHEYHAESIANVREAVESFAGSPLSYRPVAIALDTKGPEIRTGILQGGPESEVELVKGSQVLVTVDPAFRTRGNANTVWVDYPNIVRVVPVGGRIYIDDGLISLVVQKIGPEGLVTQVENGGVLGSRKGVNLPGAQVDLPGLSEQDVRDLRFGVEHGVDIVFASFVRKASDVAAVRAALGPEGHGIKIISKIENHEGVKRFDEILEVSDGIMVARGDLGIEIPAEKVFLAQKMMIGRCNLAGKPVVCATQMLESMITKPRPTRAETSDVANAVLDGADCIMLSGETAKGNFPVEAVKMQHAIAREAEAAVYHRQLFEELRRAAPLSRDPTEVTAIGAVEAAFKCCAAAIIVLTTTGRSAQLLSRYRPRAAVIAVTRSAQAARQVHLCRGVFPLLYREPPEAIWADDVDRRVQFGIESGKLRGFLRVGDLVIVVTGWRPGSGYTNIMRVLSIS

The test deals with Pyruvate kinase PKLR (Homo sapiens) (UniProt P30613). Nature of the test: Secondary LDH Assay for Activators of Human Reticulocyte Pyruvate Kinase: for Probe SAR. The note with it: purified hPK-R, LDH-coupled NADH fluorescence kinetic; series mostly up to 58.4 µM. Put shortly:
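LDH-coupled kinetic readout of pyruvate formation: NADH (0.2 mM) fluorescence decline over 3-6 minutes gave initial rates. Reactions held 10 nM hPK-R, 1 uM LDH, 0.1 mM PEP and 4.0 mM ADP at pH 8.0; activation normalized to fructose-bis-phosphate-type EC100.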
For `Cc1ccc(-c2nc3cnccn3c2Nc2ccc(C(C)C)cc2)o1`, the Potency result was “inactive”.
As for `Cc1ccc(NS(=O)(=O)c2ccc3c(c2)N(C)CCO3)cc1C`, the entry is “inactive”; as for `O=C1CCc2cc(S(=O)(=O)Nc3cccnc3)ccc2N1`, “inactive”.
Take `Cc1ccc(NS(=O)(=O)c2cc3c(cc2Br)NC(=O)CO3)cc1C`: the Potency result is “inactive”.
The value for `O=C1CCc2cc(S(=O)(=O)Nc3ccccc3-c3ccccc3)ccc2N1` was “inactive”; that for `Cc1cc(N2C(=O)c3ccccc3C2=O)no1` was “inactive”; that for `Cc1ccc(N(C)S(=O)(=O)c2ccc3c(c2)CCC(=O)N3)cc1C` was “inactive”.
As for `O=C1c2ccccc2C(=O)N1c1ccncc1`, the entry is “inactive”.
For the compound `Cc1ccc(NS(=O)(=O)c2cc3c(cc2-c2ccccc2)NC(=O)CO3)cc1C`, the Potency entry was “inactive”.
With `Cc1ccc(NS(=O)(=O)c2ccc(F)cc2)cc1C`, the Potency result was “inactive”.
On to `COc1ccccc1OC1=NS(=O)(=O)c2ccccc21`, for which the Potency entry is “inactive”.
As for `Cc1cc2c(s1)c1cnn(Cc3ccccc3F)c(=O)c1n2C`, the entry is “inactive”; as for `Cc1cccc(OC2=NS(=O)(=O)c3ccccc32)c1`, “inactive”; as for `Cc1ccc(NS(=O)(=O)c2ccc3[nH]c(=O)[nH]c3c2)cc1C`, “inactive”.
As for `O=C1c2ccccc2C(=O)N1Cc1ccccn1`, the entry is “inactive”; as for `O=C1CCc2cc(S(=O)(=O)Nc3ccccc3Cl)ccc2N1`, “inactive”; as for `Cc1ccc(NS(=O)(=O)c2cc3c(cc2-c2cn[nH]c2)NC(=O)CO3)cc1C`, “inactive”.
As for `O=C1CCc2cc(S(=O)(=O)Nc3ccccc3F)ccc2N1`, the entry is “inactive”.
